Bioassay records (PubChem BioAssay)
Sampled rows, rich in hits. Any-hit rate of the full collection: about 14%.
HCV inhibitor: HCV inhibition | Huh7.5.1 HCVcc-Cre infection, luciferase reporter, 44 h | Potency, µM (highest dose often 41.8 µM), for inactives: top-dose activity change, negative = inhibition, most hits filed as inhibitors | actives 3.4% (n = 340,000) | AID 651820; further: potency means the concentration at half of the fitted maximal effect
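Cells (1,000/well) were plated 4 h before compound, then infected with HCVcc-Cre virus (~0.5 moi). After 44 h further culture, infection was read as luciferase luminescence following a 15 min substrate incubation at room temperature.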
Lassa entry inh: blocks Lassa virus binding to or entry into cells; Potency, µM (titrated, usually from 37.9 µM), for inactives: at the top dose activity change, negative = inhibition, actives largely listed as inhibitors; AID 540256; Lassa virus pseudotype entry inhibition, cell reporter; actives 1.2% (n = 300,000); calls by dose curve; tested in HEK293 cells; further: potency means the concentration at half of the fitted maximal effect; nearly all actives have a fitted effect of over 50% in size
Pf growth 48h: P. falciparum growth inhibition at 48 hours (one generation) | Potency, µM (highest dose often 28.7 µM), inactives show top-dose activity change, negative = inhibition, most hits filed as inhibitors | actives 5.9% (n = 310,000) | P. falciparum luciferase growth in erythrocytes, 48 h | AID 504832; further: potency means the concentration at half of the fitted maximal effect
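Here the parasites carry a stable luciferase gene and grow inside erythrocytes in Albumax-based RPMI medium with compound for one erythrocytic cycle. Activity is scored as loss of luminescent signal.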
Pf growth 96h: P. falciparum growth inhibition at 96 hour, primary screen for plastid delayed-death inhibitors; actives 6.9% (n = 320,000); Potency, µM (series often up to 28.7 µM), for the others: top-dose activity change, negative = inhibition, hits mostly inhibitors; AID 504834; P. falciparum luciferase reporter growth, 96 h; further: potency means the concentration at half of the fitted maximal effect
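Two-generation exposure (96 h) targets delayed-death phenotype. Reporter parasites carrying integrated firefly luciferase, in red cells at 2% hematocrit and 0.05% parasitemia final, kept at 37 C, 5% CO2; luminescence loss indicates inhibition.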
HCMV antiviral: inhibitors of human cytomegalovirus. HFF cells, HCMV-luciferase reporter, 72 h; stronger effect = lower value. activity change, negative = inhibition, % at 57.5 µM. actives 4.5% (n = 410,000); in the data active means activity change below about -60%; inconclusive means no clear call, values can overlap the other calls; inactive means above about -39%
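Steps: HFFs plated, 16 h 37C; compounds added; HCMV-luciferase added to MOI 1 PFU/cell; 72 h 37C; OneGlo reagent, 5 min room temperature; luminescence read, normalized to controls.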
MARV entry inh: inhibitors of Marburg virus binding or cell entry | Marburg virus pseudotyped entry inhibition, cell reporter | Potency, µM (highest dose often 37.8 µM), inactives show at the top dose activity change, negative = inhibition, most hits filed as inhibitors | actives 1.8% (n = 300,000); calls by dose curve; tested in HEK293 cells; further: potency means the concentration at half of the fitted maximal effect
Numbers without * were called inactive; ? = inconclusive; / = no result shown; ! = not confirmed by another sample; [ ] = dose if it differs, or a comment. Unless noted, the call rests on the fitted dose curve; in most records, active means well fitted inhibition curve with a large enough effect; inconclusive means small, poorly fitted or top-dose-only effect, or another doubt; inactive means no such curve, though single readings can be large or run the other way. On the % scale 0 is the no-effect control and ±100 the full control effect.

SMILES | HCV inhibitor | Lassa entry inh | Pf growth 48h | Pf growth 96h | HCMV antiviral | MARV entry inh
C/C(=N\OCC(=O)N/N=C/c1ccc(C)cc1O)c1cccs1 | 10µM* | 14% | 8% | 108% | 7 | -19%
CC(C)c1ccc(C(=O)CN2C(=O)NC3(CCc4ccccc43)C2=O)cc1 (stereo unspecified) | ? | -24% | / | / | -17 | -5%
COc1cc(CNCCCN2CCOCC2)c(Br)cc1OCC(=O)Nc1ccccc1C | 1.6µM* | -22%[46.1 µM] | 10µM* | ? | -9 | ?
CCNc1nn2ccccc2c1/C=C(\C#N)C(=O)OCC | 10µM* | / | 30% | -6% | -15 | /
CCOC(=O)c1cc([N+](=O)[O-])cc([N+](=O)[O-])c1Sc1ncnc2nc[nH]c12 | ? | 1.4µM* | / | / | 15 | ?
COc1ccc(OC)c(NC(=O)c2cc3oc4ccccc4c3cc2O)c1 | -12% | / | 4.1µM* | ? | 15 | /
Cc1ccn2c(NC3CCCCC3)c(-c3cccc(-c4cccc(Cl)c4)c3)nc2c1 | ? | / | 8.3µM* | 10µM* | -3 | /
O=C(NCC1CCCO1)C(c1cccs1)N(Cc1cccs1)C(=O)c1ccc(-c2ccccc2)[nH]1 (stereo unspecified) | ? | ? | ? | 82% | ? | ?
CCN(CC(=O)Nc1ccccc1C(F)(F)F)C(=O)c1ccc2[nH]c3c(c2c1)CC(C)CC3 (stereo unspecified) | ? | ? | 15µM* | ? | -21 | ?
COc1ccccc1CN1CCN(Cc2nc(-c3ccccc3)no2)CC1 | -5% | -24%[46.1 µM] | 0% | -4% | 2 | ?
COc1cc2ncnc(NCc3ccccc3F)c2cc1OC | 5% | / | / | ? | -28 | /
CC(=O)N1CC(C)Sc2ccc(S(=O)(=O)NCCc3ccc(C)cc3)cc21 (stereo unspecified) | 11µM* | / | 0% | ? | ? | /
COc1ccc(CCNC2=C(Cl)C(=O)N(CCc3ccccc3)C2=O)cc1OC | 13µM* | -26% | / | ? | -15 | ?
Cc1ccc(OC(=O)CN2C(=O)c3ccccc3C2=O)cc1C | 5% | 24%[46.1 µM] | -3% | ? | -61* | 20%[46.1 µM]
COc1ccc(Cl)cc1NC(=O)C1CCN(S(=O)(=O)c2ccc(F)cc2)CC1 | / | -29%[46.1 µM] | / | / | -21 | -16%[46.1 µM]
CCCCNc1cccc2c1S(=O)(=O)N[C@@H](CC(C)C)CO2 | / | / | / | / | 8 | ?
CC(C)N(Cc1nc(-c2ccccc2)no1)C(=O)c1ccc(Cl)cc1 | ? | / | / | -4% | -89* | /
CCOC(=O)c1c(-c2ccccc2)oc2ccc(OCC)cc12 | ? | -7% | 0% | -26% | -9 | -25%[46.1 µM]
Cc1ccc(OCC(=O)Oc2ccc(C)c(C)c2)cc1 | -3% | 9% | 14% | ? | -2 | -3%
COc1ccc(-c2oc3c(c2-c2cnc(OC)nc2)C(O)CC3)cc1 (stereo unspecified) | / | / | / | / | 5 | /
CC(C)CCN(C(=O)CCCSc1nc2ccccc2[nH]1)c1c(N)n(Cc2ccccc2)c(=O)[nH]c1=O | ? | / | ? | ? | -12 | /
O=C(c1cc(COc2c(F)cccc2F)on1)N(Cc1ccccc1)CC1CC1 | ? | ? | 1% | -16% | -19 | 19%[46.1 µM]
COc1ccccc1CCC(=O)Nc1ccc(OC)c(S(=O)(=O)N2CCCCC2)c1 | 11µM* | / | ? | ? | -9 | /
CC1C(c2ccccc2)OCCN1C(=S)NC(=O)c1ccccc1 (stereo unspecified) | / | / | / | / | -24 | /
COc1ccc(COn2nnc3ccc(S(=O)(=O)N4CCOCC4)cc32)cc1F | 10µM* | 8% | ? | ? | -27 | 5%[46.1 µM]
SMILES | HCV inhibitor | Lassa entry inh | Pf growth 48h | Pf growth 96h | HCMV antiviral | MARV entry inh
O=C(NCCc1ccc(Cl)cc1)C12CC3CC(CC(O)(C3)C1)C2 | 6% | / | 20% | -2% | 46 | /
O=C(Nc1ccncc1)Nc1cccc(Cl)c1Cl | 6.3µM* | / | ? | -3% | -61* | /
CCCCNc1oc(-c2ccc(OC)cc2)nc1S(=O)(=O)c1ccccc1 | -20% | ? | -25% | / | -30 | -12%
O=C1CC(NCCN2CCOCC2)C(=O)N1Cc1ccc(N2CCCC2=O)cc1 (stereo unspecified) | -8% | ? | 5% | 4.1µM* | 8 | 0%
Cn1c(=O)[nH]c2cc(-c3noc(-c4ccc(C#N)cc4)n3)ccc21 | / | 2%[46.1 µM] | / | / | -4 | /
COc1cccc2c1C(CO)N1C(C#N)C3CC(C(=O)O)C(C1C2)N3C (stereo unspecified) | 1.1µM* | / | ? | ? | -77* | /
Cc1cc(C)cc([C@H]2C[C@]34CN(C(=O)OC(C)(C)C)S(=O)(=O)[C@H]3C[C@H]2O4)c1 | / | / | / | / | -12 | /
O=S1(=O)N[C@H](Cc2ccccc2)COc2cccc(N3CCN(Cc4ccccc4F)CC3)c21 | / | / | / | / | 2 | /
CCn1c2c(c(=O)n3ncc(C(=O)Nc4cccc(Cl)c4C)c13)CN(Cc1ccc(OC)cc1)CC2 | / | -11%[46.1 µM] | / | / | ? | /
COc1cc(C2/C(=C(/O)c3ccc(OCC(C)C)cc3)C(=O)C(=O)N2CCN(C)C)ccc1O (stereo unspecified) | 5% | 5% | 9% | 12µM* | 16 | 9%
Clc1ccc(Cn2c(CN3CCCC3)nc3ccccc32)cc1 | -7%[8.37 µM] | ? | ? | 4.1µM*! | / | 3.2µM*!
COc1cc2ncnc(NCCCN3CCOCC3)c2cc1OC | ? | / | ? | ? | 20 | /
CC(C)C[C@@H]1CN(CCCC[C@H]2CNC(=O)C(=O)N2CCC2CCCCC2)C(=O)C(=O)N1CCC1CCCCC1 | / | / | / | / | -15 | /
Cc1oc(-c2cccc(Cl)c2)nc1CN1CCC(C(=O)NCc2cccnc2)CC1 | ? | -10% | 2.6µM* | 29% | 0 | ?
O=C(Nc1cccnc1)c1ccc(Cl)c(S(=O)(=O)N2CCCCCC2)c1 | ? | -25% | 10µM* | / | ? | ?
COc1ccccc1NC(=O)COc1ccc(Br)cc1CNCCCN1CCOCC1 | ? | / | ? | 2% | ? | /
COCCNC(=O)C1CCCN(C(=O)c2cc(-c3cccs3)oc2C)CC1 (stereo unspecified) | / | / | / | / | -67* | /
Cc1ccc(C(CCN)c2ccco2)cc1 (stereo unspecified) | -13% | 7% | -15% | / | 9 | ?
COc1ccc(/C=C\c2onc(C)c2S(=O)(=O)N2CCC(C(=O)Nc3ccccc3OC)CC2)cc1 | / | 4%[46.1 µM] | / | / | -28 | -15%[46.1 µM]
COc1ccc(CCNC(=O)C2CCCN(S(=O)(=O)c3cc(C)ccc3OC)C2)cc1OC (stereo unspecified) | 7% | / | 12µM* | 5.2µM* | -9 | /
COc1cc(OC)c2c(-c3ccccc3)cc(=O)oc2c1C(CCN1CCOCC1)c1ccc2c(c1)OCO2 (stereo unspecified) | 32%[8.37 µM] | / | / | / | -20 | /
Nc1c(N(CCC2=CCCCC2)C(=O)c2ccc([N+](=O)[O-])o2)c(=O)[nH]c(=O)n1Cc1ccccc1 | ? | ? | 10µM* | ? | ? | -8%
COc1ccc(/C=C/c2c([N+](=O)[O-])c(=O)n(C)c(=O)n2C)c(OC)c1OC | -9% | ? | ? | -14% | -65* | ?
